PubChem BioAssay (EPA / NIEHS)
Records with an inconclusive call do not appear. The source made the active and inactive calls. Rule for the calls, unless noted: active = hit-call score of the fitted dose curve at least 0.9, where 1 is the maximum; inactive = score below 0.9.

What was measured:
[1] = read-out: E-selectin (Homo sapiens) (UniProt P16581); assay: BSK_SAg_Eselectin: BioMAP Diversity Plus: SAg Assay for Eselectin Biomarker Activity (AID 2283091); conditions: primary human HUVEC with PBMC; actives raise or lower the signal
Outline: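 Endpoint values derive from bidirectional fitting relative to DMSO, using ELISA-measured E-selectin in a human vascular co-culture (umbilical vein endothelium plus PBMC) sampled 24 h after dosing.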

[2] = read-out: Monokine induced gamma interferon (MIG), CXCL9 (gene 4283); assay: BSK_SAg_MIG: BioMAP Diversity Plus: SAg Assay for Monokine induced gamma interferon (MIG) Biomarker Activity (AID 2283092); conditions: primary human HUVEC with PBMC; actives raise or lower the signal
Outline: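 Endothelial cells and PBMC were co-cultured, exposed to test chemicals, and sampled 24 h later. MIG was measured by ELISA, and responses were fitted in both directions relative to DMSO.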

[3] = BSK_SAg_PBMCCytotoxicity: PBMC Cytotoxicity Assessment in the BioMAP Diversity Plus: SAg Assay (AID 2283093); conditions: primary human HUVEC with PBMC;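 note: PBMC viability measured as Alamar Blue reduction fluorescence at 546/580 nm; fitted both ways against DMSO so a hit may be loss or gain of signal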;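 for AC50: PBMC superantigen activated with SEB plus TSST-1 one hour after compound addition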
Outline: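 Compound added to 75,000 PBMC/well for 1 h; SEB and TSST-1 then added at 20 ng/mL final each; 90 h incubation; Alamar Blue 6 h; read 546/580 nm ex/em. Activity fitted bidirectionally relative to DMSO baseline.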

[4] = read-out: Interleukin-8 (IL8), CXCL8 (gene 3576); assay: BSK_SAg_IL8: BioMAP Diversity Plus: SAg Assay for Interleukin-8 (IL8) Biomarker Activity (AID 2283094); conditions: primary human HUVEC with PBMC; actives raise or lower the signal
Outline: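 Human umbilical vein endothelial cells co-cultured with PBMC, stimulated with superantigen; IL-8 measured by ELISA 24 h after chemical dosing. Bidirectional fitting versus DMSO; SRB staining in parallel cultures tracks cytotoxicity.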

[5] = BSK_SAg_Proliferation: Cell Proliferation Assessment in the BioMAP Diversity Plus: SAg Assay (AID 2283095); conditions: primary human HUVEC with PBMC
Outline: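 Human umbilical vein endothelial cells co-cultured with PBMC; sulforhodamine B total-protein staining (0.1% SRB after 10% TCA fixation, absorbance 560 nm) at 96 h in sub-confluent culture. Fitted bidirectionally against DMSO.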

[6] = BSK_SAg_SRB: Viability Assessment in the BioMAP Diversity Plus: SAg Assay (AID 2283096); conditions: primary human HUVEC with PBMC;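 note: cells read one day after compound addition; hits may be either gain or loss of signal compared with DMSO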
Outline: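 Total protein by sulforhodamine B staining, 24 h after dosing, in HUVEC–PBMC co-culture; DMSO-referenced bidirectional fitting.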

[7] = molecular target: human CYP2A6, CYP2A6 (gene 1548) (UniProt P11509); assay: NVS_ADME_hCYP2A6: NovaScreen (NVS) CYP450-related Enzyme Activity (ADME) Assay for human CYP2A6 (AID 2283099; active = hit-call score of the fitted dose curve at least 0.9, where 1 is the maximum)
Chain of human CYP2A6, CYP2A6 (gene 1548) (P11509 whole entry, looked up): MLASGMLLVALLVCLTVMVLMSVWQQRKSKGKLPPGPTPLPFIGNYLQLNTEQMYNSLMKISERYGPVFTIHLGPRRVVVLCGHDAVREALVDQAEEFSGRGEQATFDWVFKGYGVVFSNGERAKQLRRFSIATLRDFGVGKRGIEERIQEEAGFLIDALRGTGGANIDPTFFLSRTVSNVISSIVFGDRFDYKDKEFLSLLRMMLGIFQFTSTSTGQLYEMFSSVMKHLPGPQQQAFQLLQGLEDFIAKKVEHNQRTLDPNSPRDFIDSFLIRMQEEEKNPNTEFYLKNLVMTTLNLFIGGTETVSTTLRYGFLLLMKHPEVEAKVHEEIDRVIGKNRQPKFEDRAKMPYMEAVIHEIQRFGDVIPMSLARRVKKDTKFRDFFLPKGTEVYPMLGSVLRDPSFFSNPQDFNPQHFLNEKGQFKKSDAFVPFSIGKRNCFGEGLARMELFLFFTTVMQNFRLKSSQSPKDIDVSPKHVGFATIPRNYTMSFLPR
Outline: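 Loss of fluorescence signal relative to acetonitrile vehicle reported CYP2A6 inhibition in a cell-free system using insect-cell-derived enzyme. Readings were taken at 0.5 h; top concentration in follow-up dose series was 20 uM.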

[8] = molecular target: human CYP1A1, CYP1A1 (gene 1543) (UniProt P04798); assay: NVS_ADME_hCYP1A1: NovaScreen (NVS) CYP450-related Enzyme Activity (ADME) Assay for human CYP1A1 (AID 2283100; active = hit-call score of the fitted dose curve at least 0.9, where 1 is the maximum)
Chain of human CYP1A1, CYP1A1 (gene 1543) (P04798 whole entry, looked up): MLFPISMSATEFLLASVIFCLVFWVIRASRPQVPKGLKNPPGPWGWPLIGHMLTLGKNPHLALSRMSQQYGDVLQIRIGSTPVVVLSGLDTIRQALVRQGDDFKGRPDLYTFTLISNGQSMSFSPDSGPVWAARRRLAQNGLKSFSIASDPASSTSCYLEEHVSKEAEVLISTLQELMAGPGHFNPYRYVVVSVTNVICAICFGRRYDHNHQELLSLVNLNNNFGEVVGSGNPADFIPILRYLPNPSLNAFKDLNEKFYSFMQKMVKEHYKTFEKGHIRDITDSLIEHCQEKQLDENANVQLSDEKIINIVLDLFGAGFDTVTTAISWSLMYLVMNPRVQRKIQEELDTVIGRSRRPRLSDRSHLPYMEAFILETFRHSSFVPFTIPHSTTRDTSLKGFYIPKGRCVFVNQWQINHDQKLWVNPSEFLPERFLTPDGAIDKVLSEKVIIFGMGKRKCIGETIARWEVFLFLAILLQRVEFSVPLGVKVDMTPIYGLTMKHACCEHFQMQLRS
Outline: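 Inhibition of recombinant CYP1A1 turnover was assessed fluorometrically in a biochemical format 1 h after compound exposure. Testing began at 10 uM in duplicate and progressed to concentration series reaching 20 uM, with on-plate positive and negative controls.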

[9] = molecular target: human CYP2B6, CYP2B6 (gene 1555) (UniProt P20813); assay: NVS_ADME_hCYP2B6: NovaScreen (NVS) CYP450-related Enzyme Activity (ADME) Assay for human CYP2B6 (AID 2283101; active = hit-call score of the fitted dose curve at least 0.9, where 1 is the maximum)
Chain of human CYP2B6, CYP2B6 (gene 1555) (P20813 whole entry, looked up): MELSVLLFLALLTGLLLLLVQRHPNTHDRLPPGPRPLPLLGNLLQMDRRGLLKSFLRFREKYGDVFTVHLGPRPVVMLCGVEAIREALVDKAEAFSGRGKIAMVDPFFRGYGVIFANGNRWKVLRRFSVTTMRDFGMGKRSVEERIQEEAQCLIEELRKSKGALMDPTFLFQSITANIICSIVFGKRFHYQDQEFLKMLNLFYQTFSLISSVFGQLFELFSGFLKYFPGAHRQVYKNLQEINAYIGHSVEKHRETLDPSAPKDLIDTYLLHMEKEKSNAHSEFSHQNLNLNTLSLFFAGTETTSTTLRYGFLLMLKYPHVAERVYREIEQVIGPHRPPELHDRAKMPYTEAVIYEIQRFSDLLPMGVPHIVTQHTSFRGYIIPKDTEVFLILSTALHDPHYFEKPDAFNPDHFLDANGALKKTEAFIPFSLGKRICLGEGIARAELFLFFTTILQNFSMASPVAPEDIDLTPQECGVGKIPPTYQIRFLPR
Outline: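 Cell-free recombinant enzyme assay with a fluorogenic substrate; fluorescence intensity read 1 hour after dosing. Loss of signal relative to acetonitrile negative control indicates inhibition. Primary screen run in duplicate at 10 uM, actives then tested in concentration series.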

[10] = molecular target: human CYP1A2, CYP1A2 (gene 1544) (UniProt P05177); assay: NVS_ADME_hCYP1A2: NovaScreen (NVS) CYP450-related Enzyme Activity (ADME) Assay for human CYP1A2 (AID 2283102; active = hit-call score of the fitted dose curve at least 0.9, where 1 is the maximum;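 for AC50: potency for inhibition since loss of fluorescence marks reduced CYP1A2 activity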)
Chain of human CYP1A2, CYP1A2 (gene 1544) (P05177 whole entry, looked up): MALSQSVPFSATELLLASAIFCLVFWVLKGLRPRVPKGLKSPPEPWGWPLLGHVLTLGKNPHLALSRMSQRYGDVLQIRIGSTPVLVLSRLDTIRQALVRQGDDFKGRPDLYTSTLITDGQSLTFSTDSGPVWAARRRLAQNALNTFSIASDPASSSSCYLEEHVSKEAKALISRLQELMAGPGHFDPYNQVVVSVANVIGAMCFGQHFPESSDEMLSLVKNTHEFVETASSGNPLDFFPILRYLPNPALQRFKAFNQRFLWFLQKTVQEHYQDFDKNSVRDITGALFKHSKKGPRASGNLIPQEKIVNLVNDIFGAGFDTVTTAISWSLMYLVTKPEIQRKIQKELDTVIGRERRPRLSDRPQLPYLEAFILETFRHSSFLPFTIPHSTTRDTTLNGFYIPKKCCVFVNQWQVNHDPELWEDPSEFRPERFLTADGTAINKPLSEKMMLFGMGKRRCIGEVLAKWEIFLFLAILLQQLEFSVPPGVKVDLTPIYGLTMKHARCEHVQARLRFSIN
Outline: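 Inhibition scored as decrease in fluorescent product versus acetonitrile negative control. Enzyme: insect-cell recombinant human CYP1A2, substrate-specific, cell-free. Reading at 0.5 h; 10 uM duplicate initial screen with positive and negative controls on every plate.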

[11] = molecular target: human CYP2D6, CYP2D6 (gene 1565) (UniProt P10635); assay: NVS_ADME_hCYP2D6: NovaScreen (NVS) CYP450-related Enzyme Activity (ADME) Assay for human CYP2D6 (AID 2283107; active = hit-call score of the fitted dose curve at least 0.9, where 1 is the maximum)
Chain of human CYP2D6, CYP2D6 (gene 1565) (P10635 whole entry, looked up): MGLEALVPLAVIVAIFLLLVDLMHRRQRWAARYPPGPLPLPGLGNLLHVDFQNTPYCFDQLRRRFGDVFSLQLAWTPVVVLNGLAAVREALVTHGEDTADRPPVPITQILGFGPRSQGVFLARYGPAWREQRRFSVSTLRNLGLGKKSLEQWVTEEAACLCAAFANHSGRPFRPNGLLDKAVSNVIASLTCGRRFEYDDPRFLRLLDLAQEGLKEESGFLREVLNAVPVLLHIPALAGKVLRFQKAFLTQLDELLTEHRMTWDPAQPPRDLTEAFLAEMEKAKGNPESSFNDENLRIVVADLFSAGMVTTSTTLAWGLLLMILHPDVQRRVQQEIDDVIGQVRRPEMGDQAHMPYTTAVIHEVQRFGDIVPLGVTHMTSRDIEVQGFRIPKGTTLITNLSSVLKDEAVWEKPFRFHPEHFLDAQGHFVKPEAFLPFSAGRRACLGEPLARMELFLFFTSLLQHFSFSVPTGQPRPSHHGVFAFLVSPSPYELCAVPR
Outline: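 Biochemical fluorescence assay, insect-cell-derived enzyme. Read at 1 h; inhibition taken from loss of signal against acetonitrile. Screened at 10 uM in duplicate, with concentration series for actives.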

[12] = molecular target: human CYP2C9, CYP2C9 (gene 1559) (UniProt P11712); assay: NVS_ADME_hCYP2C9: NovaScreen (NVS) CYP450-related Enzyme Activity (ADME) Assay for human CYP2C9 (AID 2283108; active = hit-call score of the fitted dose curve at least 0.9, where 1 is the maximum)
Chain of human CYP2C9, CYP2C9 (gene 1559) (P11712 whole entry, looked up): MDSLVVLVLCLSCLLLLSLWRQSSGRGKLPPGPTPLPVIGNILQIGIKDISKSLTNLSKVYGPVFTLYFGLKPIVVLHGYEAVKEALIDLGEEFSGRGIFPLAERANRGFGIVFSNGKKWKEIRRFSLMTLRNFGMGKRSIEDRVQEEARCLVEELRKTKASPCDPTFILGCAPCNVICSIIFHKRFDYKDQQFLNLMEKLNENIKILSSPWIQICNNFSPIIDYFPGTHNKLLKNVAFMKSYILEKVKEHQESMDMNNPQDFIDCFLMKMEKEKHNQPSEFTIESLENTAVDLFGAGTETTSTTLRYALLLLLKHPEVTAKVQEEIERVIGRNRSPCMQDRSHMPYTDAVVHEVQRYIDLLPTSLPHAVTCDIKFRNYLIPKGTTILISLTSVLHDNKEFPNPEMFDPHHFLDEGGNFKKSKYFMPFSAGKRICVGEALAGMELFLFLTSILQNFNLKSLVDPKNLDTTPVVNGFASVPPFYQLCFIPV
Outline: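 Fluorescence readout of CYP2C9 activity (SF9-expressed human enzyme) at 0.75 h. The primary screen used 10 uM in duplicate, with concentration-response follow-up for actives; acetonitrile was the negative control.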

[13] = molecular target: Cytochrome P450 2C19 (Homo sapiens) (UniProt P33261); assay: NVS_ADME_hCYP2C19: NovaScreen (NVS) CYP450-related Enzyme Activity (ADME) Assay for human CYP2C19 (AID 2283113; active = hit-call score of the fitted dose curve at least 0.9, where 1 is the maximum;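 note: potency for inhibition seen as loss of fluorescent signal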)
Outline: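 Biochemical CYP2C19 inhibition screen: insect-cell recombinant protein plus fluorescent substrate, 1 h, fluorescence intensity. Acetonitrile defined baseline activity. Single 10 uM concentration in duplicate, with concentration-response follow-up for actives.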

[14] = molecular target: Cytochrome P450 3A4 (Homo sapiens) (UniProt P08684); assay: NVS_ADME_hCYP3A4: NovaScreen (NVS) CYP450-related Enzyme Activity (ADME) Assay for human CYP3A4 (AID 2283110; active = hit-call score of the fitted dose curve at least 0.9, where 1 is the maximum)
Chain of Cytochrome P450 3A4 (Homo sapiens) (P08684 whole entry, looked up): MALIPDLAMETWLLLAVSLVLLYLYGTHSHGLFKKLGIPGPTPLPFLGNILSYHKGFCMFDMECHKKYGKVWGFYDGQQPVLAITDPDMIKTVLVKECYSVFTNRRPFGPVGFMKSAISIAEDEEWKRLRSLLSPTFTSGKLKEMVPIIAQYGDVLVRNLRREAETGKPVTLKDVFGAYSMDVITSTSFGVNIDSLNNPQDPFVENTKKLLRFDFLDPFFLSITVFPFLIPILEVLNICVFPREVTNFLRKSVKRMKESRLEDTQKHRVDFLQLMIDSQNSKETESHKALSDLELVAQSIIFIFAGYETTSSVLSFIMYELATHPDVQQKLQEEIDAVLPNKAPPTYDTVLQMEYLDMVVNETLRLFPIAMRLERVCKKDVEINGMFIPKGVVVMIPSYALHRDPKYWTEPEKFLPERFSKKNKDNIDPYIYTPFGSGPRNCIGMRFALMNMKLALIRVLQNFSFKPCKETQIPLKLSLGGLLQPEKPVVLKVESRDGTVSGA
Outline: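 Compounds were first screened in duplicate at 10 uM against recombinant CYP3A4 produced in insect cells, then actives were run in concentration series. Enzyme activity was measured by fluorescence after 0.33 hour, with acetonitrile as baseline.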

[15] = molecular target: human Beta-secretase (BACE), BACE1 (gene 23621) (UniProt P56817); assay: NVS_ENZ_hBACE: NovaScreen (NVS) Enzymatic Assay for human Beta-secretase (BACE) (AID 2283140; active = hit-call score of the fitted dose curve at least 0.9, where 1 is the maximum;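 note: hits are inhibitors that reduce fluorescent substrate signal versus DMSO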)
Chain of human Beta-secretase (BACE), BACE1 (gene 23621) (P56817 whole entry, looked up): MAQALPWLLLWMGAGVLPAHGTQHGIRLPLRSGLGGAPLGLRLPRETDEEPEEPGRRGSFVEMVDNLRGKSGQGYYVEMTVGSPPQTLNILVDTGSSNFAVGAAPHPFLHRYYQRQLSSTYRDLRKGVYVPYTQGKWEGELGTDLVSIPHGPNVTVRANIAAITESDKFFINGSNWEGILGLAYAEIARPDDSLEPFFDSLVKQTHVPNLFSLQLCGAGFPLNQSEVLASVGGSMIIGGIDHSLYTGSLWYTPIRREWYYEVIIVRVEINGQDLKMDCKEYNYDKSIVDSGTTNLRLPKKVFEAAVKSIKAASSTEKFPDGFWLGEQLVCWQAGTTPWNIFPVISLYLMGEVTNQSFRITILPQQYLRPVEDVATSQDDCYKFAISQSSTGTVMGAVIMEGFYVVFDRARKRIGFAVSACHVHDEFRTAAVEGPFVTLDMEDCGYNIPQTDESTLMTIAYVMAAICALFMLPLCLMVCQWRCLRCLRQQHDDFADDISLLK
Outline: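 Cell-free assay of recombinant Sf9-expressed human BACE with fluorescent substrate, read by fluorescence intensity after 1 h. Primary screen in duplicate at 25 uM; actives then run in concentration series; loss of signal relative to DMSO.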

[16] = molecular target: human AKT serine/threonine Kinase 1 (AKT1), AKT1 (gene 207) (UniProt P31749); assay: NVS_ENZ_hAKT1: NovaScreen (NVS) Enzymatic Assay for human AKT serine/threonine Kinase 1 (AKT1) (AID 2283138; active = hit-call score of the fitted dose curve at least 0.9, where 1 is the maximum)
Outline: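 Recombinant human AKT1 with a specific substrate, product separated by electrophoretic mobility shift, read after 1 h. Compounds at 25 uM in duplicate, then concentration-response up to 50 uM for hits; inhibition relative to DMSO.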

Measured: AC50

Chain of E-selectin (Homo sapiens) (P16581 whole entry, looked up): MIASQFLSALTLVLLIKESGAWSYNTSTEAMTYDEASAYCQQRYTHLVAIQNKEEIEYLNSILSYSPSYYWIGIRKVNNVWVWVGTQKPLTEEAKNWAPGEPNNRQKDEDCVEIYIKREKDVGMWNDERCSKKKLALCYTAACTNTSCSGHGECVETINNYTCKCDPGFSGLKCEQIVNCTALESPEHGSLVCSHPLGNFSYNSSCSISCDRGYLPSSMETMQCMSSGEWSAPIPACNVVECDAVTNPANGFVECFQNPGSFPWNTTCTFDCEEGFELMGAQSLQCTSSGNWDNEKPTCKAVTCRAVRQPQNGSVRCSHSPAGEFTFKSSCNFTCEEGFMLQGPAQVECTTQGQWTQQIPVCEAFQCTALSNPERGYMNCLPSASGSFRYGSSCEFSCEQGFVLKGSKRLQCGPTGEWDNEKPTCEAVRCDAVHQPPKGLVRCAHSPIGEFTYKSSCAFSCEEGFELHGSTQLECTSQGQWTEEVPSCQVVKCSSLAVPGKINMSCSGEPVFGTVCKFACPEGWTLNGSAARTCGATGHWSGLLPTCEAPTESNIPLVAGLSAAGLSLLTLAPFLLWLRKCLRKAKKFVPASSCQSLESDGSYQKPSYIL

OCCNCCO
inactive: [1] | [2] | [3] | [4] | [5] | [6]

CCOC(N)=O
inactive: [1] | [2] | [3] | [4] | [5] | [6]

OCC(CO)(CO)CO
inactive: [1] | [2] | [3] | [4] | [5] | [6]

O=C(Cl)C(F)(F)C(F)(F)C(F)(F)C(=O)Cl
inactive: [1] | [2] | [3] | [4] | [5] | [6]

c1ccc(C(O[C@@H]2CCCN(CCc3ccc4c(c3)OCO4)C2)c2ccccc2)cc1
active: [1] 27.6 µM | [2] 30.9 µM | [3] 28.4 µM | [4] 14.1 µM | [5] 16.3 µM | [6] 24.3 µM | [8] 4.89 µM | [9] 4.4 µM | [10] 5.35 µM | [11] 1.59 µM | [12] 6.98 µM | [13] 5.04 µM
inactive: [7]

O=C(O)c1cccc(C[C@@H]2COc3ccc(OCc4nc5cc(F)ccc5s4)cc3[C@@H]2O)c1
inactive: [1] | [2] | [3] | [4] | [5] | [6]

CCn1nc(C)c2c1C(=O)NCC(c1ccc(O)cc1)=N2
active: [1] 0.435 µM | [5] 20 µM | [11] 6.23 µM
inactive: [2] | [3] | [4] | [6]

CCCCOC(=O)c1ccccc1
inactive: [1] | [3] | [4] | [5] | [6]

OC(Cn1cncn1)(Cn1cncn1)c1ccc(F)cc1F
inactive: [1] | [2] | [3] | [4] | [5] | [6] | [12]

c1ccc2ncccc2c1
inactive: [1] | [3] | [4] | [5] | [6]

CCCCCCCCCC
active: [9] 10 µM | [12] 15.1 µM | [14] 6.55 µM | [13] 5.72 µM
not listed: [7] | [8] | [16]
inactive: all other assays above

CC(C)C(=O)Nc1ccc([N+](=O)[O-])c(C(F)(F)F)c1
inactive: [1] | [2] | [3] | [4] | [5] | [6] | [12]
active: [10] 5.33 µM | [13] 3.2 µM

O=S(=O)(O)CCC(F)(F)C(F)(F)C(F)(F)C(F)(F)C(F)(F)C(F)(F)F
inactive: [1] | [3] | [4] | [5] | [6]

S=P(N1CC1)(N1CC1)N1CC1
active: [5] 4.15 µM | [13] 5.2 µM | [15] 22.4 µM
inactive: [1] | [2] | [3] | [4] | [6]

NNC(=O)c1ccncc1
active: [3] 5.14 µM | [13] 1.49 µM
inactive: [1] | [2] | [4] | [5] | [6] | [16]

CCCOc1ccc(S(=O)(=O)N2CCN(CC)CC2)cc1-c1nc2c(CC)n(Cc3ccccn3)nc2c(=O)[nH]1
active: [12] 2.98 µM | [13] 1.45 µM
inactive: [1] | [2] | [3] | [4] | [5] | [6]

FC(F)(F)COC(OCC(F)(F)F)OCC(F)(F)F
inactive: [1] | [3] | [4] | [5] | [6]

Cc1nccn1-c1ccc(Sc2cccc(C3(C(N)=O)CCOCC3)c2)cc1
active: [1] 8.95 µM | [4] 5.42 µM | [5] 5.48 µM | [12] 5.01 µM | [13] 5.95 µM
inactive: [2] | [3] | [6]
